Results reported in PubChem BioAssay AID1159580 (chemical genetic matrix, 2015).
Screen size: about 5,500 compounds; about 2,000 (36%) were called active. Not shown: some 18% with an inconclusive outcome. Rule as the data show it: active = normalized growth mostly below about 0.91 (no sharp cut-off); inconclusive = no clear call, values can overlap the other calls; inactive = mostly above about 0.92. This is one part of the list.

Assay: chemical genetic growth profiling, strain panel (AID 1159580);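 also: tested at 20 µM; growth read once vehicle control cultures reached saturation at 30 °C; 1 = growth at the plate median or of vehicle wells; lower values mean less growth of the strain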
Conditions: growth OD

Measured: normalized growth

CSc1nc(N)nc(C(C)(C)C)n1
inactive: S. cerevisiae deletion strains, locus YAL013W, strain DEP1, hits give low values 1.01 | S. cerevisiae deletion strains, locus YBR229C, strain ROT2, hits give low values 1 | S. cerevisiae deletion strains, locus YCL061C, strain MRC1, hits give low values 0.993 | S. cerevisiae deletion strains, locus YDL101C, strain DUN1, hits give low values 0.976 | S. cerevisiae deletion strains, locus YDL134C, strain PPH21, hits give low values 1.01 | S. cerevisiae deletion strains, locus YDR150W, strain NUM1, hits give low values 0.978 | S. cerevisiae deletion strains, locus YEL061C, strain CIN8, hits give low values 1.02 | S. cerevisiae deletion strains, locus YGR078C, strain PAC10, hits give low values 1.01 | S. cerevisiae deletion strains, locus YHR030C, strain SLT2, hits give low values 0.974 | S. cerevisiae deletion strains, locus YHR087W, strain rtc3, hits give low values 1 | S. cerevisiae deletion strains, locus YJL187C, strain SWE1, hits give low values 1.02 | S. cerevisiae deletion strains, locus YJR043C, strain POL32, hits give low values 1.01 | S. cerevisiae deletion strains, locus YJR075W, strain HOC1, hits give low values 0.978 | S. cerevisiae deletion strains, locus YLR039C, strain RIC1, hits give low values 1.01 | S. cerevisiae deletion strains, locus YLR058C, strain SHM2 (second series), hits give low values 1.02 | S. cerevisiae deletion strains, locus YLR085C, strain ARP6, hits give low values 1.03 | S. cerevisiae deletion strains, locus YLR262C, strain YPT6, hits give low values 1.01 | S. cerevisiae deletion strains, locus YML094W, strain GIM5, hits give low values 0.981 | S. cerevisiae deletion strains, locus YMR219W, strain ESC1, hits give low values 1.02 | S. cerevisiae deletion strains, locus YMR263W, strain SAP30, hits give low values 0.991 | S. cerevisiae deletion strains, locus YNL128W, strain TEP1, hits give low values 1.02 | S. cerevisiae deletion strains, locus YNL153C, strain GIM3, hits give low values 0.982 | S. cerevisiae deletion strains, locus YNL298W, strain CLA4 (second series), hits give low values 1.03 | S. cerevisiae deletion strains, locus YNL322C, strain KRE1, hits give low values 1 | S. cerevisiae deletion strains, locus YNR030W, strain Alg12, hits give low values 1 | S. cerevisiae deletion strains, locus YOL006C, strain TOP1, hits give low values 0.968 | S. cerevisiae deletion strains, locus YPL055C, strain LGE1, hits give low values 0.989 | S. cerevisiae deletion strains, locus YPL241C, strain CIN2, hits give low values 1.11 | S. cerevisiae deletion strains, locus YPR135W, strain CTF4, hits give low values 0.951 | S. cerevisiae strains, strain wild type, hits give low values 1.02
